16 compounds from PubChem BioAssay (NCI) can be followed below.

Compounds without any hit were thinned out: in the full panel of roughly 83,000, 20% have a hit.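 Negative percent growth values reflect cell death: -40 means 40% of the cells present at the start died, and -100 means all died.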 Values without a mark were called inactive. Active and inactive are the calls of the source. Rule for the calls: active = growth percent below 10; inactive = the rest.

Experiment in all cases: NCI-60 one-dose screen, 48 h (100 = growth as untreated, 0 = no growth, -100 = all killed)
Details in all cases: 10 µM unless noted

Test [1] deals with T-47D breast.
In test [2] the test system is BT-549 breast.
Test [3] has as its system MDA-MB-435 melanoma.
Test [4] concerns SW-620 colon.
The test system of test [5] is MCF7 breast.
Test [6] relates to HCT-116 colon.
In test [7] the test system is HCC-2998 colon.
Test [8] has as its system KM12 colon.

Take `Nc1c(C(=O)Nc2cccc3cnccc23)sc2nc3c(cc12)C(=O)CCC3`: the growth in test [1] is 105%; in test [2], 83.4%; in test [3], 7.12% (active); in test [4] it was 79.4%; in test [5], 53.8%; in test [6], 86%. In addition, the growth in test [7] was 97.4%; in test [8], 71.5%.

In the case of `Cc1cnc(C(=O)Nc2nc3ccc(S(=O)(=O)Nc4ccc(C(C)(C)C)cc4)cc3[nH]2)cn1`, the growth in test [1] was 27.1%; in test [2], 26.7%; in test [3] it was -64.6% (active); in test [4] it was 18.6%; in test [5], 22.4%; in test [6], 14.2%. Also, the growth in test [7] is 33.3%; in test [8], 22.9%.

Regarding `COc1ccc(NC(=O)c2cc(NCc3cc(O)ccc3O)ccc2O)cc1`, the growth was 68.4% in test [1]; 71.8% in test [2]; 99.7% in test [3]; 100% in test [4]; 75.6% in test [5]; 96.9% in test [6]. Besides, the values for the growth in test [7] and in test [8] were 107% and 88.3%, respectively.

With `O=C1Nc2cc(-c3ccc(NC(=O)c4ccccc4)cc3)ccc2/C1=C/c1ccc[nH]1`, the growth in test [1] was 35.7%; in test [2], 89.1%; in test [3], 99.5%; in test [4], 105%; in test [5], 8.35% (active); in test [6], 99.1%. For the same compound, the growth in test [7] is 99.8%; in test [8] it was 68.7%.

Take `NS(=O)(=O)c1ccc(CCN2C(=O)c3cc(Cl)c(Cl)cc3C2=O)cc1`: the growth in test [1] is 98.4%; in test [2], 109%; in test [3], 108%; in test [4], 110%; in test [5] it was 98.6%; in test [6], 100%. The growth in test [7] is 90.2%; in test [8] it was 100%.

Consider `Cc1cc(Cl)nc(N(CCNc2ccnc3cc(Cl)ccc23)Cc2ccccn2)n1`, for which the growth in test [1] is -19.6% (active); in test [2], 75.4%; in test [3] it was 61.7%; in test [4] it was 56.6%; in test [5], 53.6%; in test [6] it was 17.3%. The growth is 85.7% in test [7] and 64.1% in test [8].

Turning to `COc1cc2nc(-c3ccc(C(F)(F)F)cc3)cc(OCCCN3CCCC3)c2cc1OC`, the growth in test [1] is 38.4%; in test [2], 28.8%; in test [3], -21.1% (active); in test [4], 28.6%; in test [5], 44.7%; in test [6], 23.6%. Moreover, the growth in test [7] is 70%; in test [8], 36.4%.

As for `Nc1c(C(=O)Nc2ccnc3ccccc23)sc2nc3c(cc12)CN(Cc1ccccc1)CC3`, the growth in test [1] is 38.5%; in test [2], 30.8%; in test [3], 73.6%; in test [4] it was 95.3%; in test [5], 68.9%; in test [6], 45%. Also, the growth was 103% in test [7] and 79.7% in test [8].

On to `O=C1c2c(c3c4cccc(F)c4[nH]c3c3ccc4ccccc4c23)C(=O)N1O`, for which the growth in test [1] is 19.6%; in test [2], 52.7%; in test [3] it was 60.7%; in test [4], 31.2%; in test [5] it was 19.4%; in test [6] it was 16.9%. The results for the growth in test [7] and in test [8] were 76.3% and 25.4%, respectively.

Turning to `Cn1c(-c2c(N)n(CCCN3CCOCC3)c3nc(C#N)c(C#N)nc23)nc2ccccc21`, the growth is 49.9% in test [1]; 35.6% in test [2]; 79.3% in test [3]; 39.7% in test [4]; 52.9% in test [5]; 22.7% in test [6]. Besides, the growth in test [7] was 80%; in test [8], 75.6%.

For the compound `CCc1ccc(CNc2ccc(N3CCOCC3)c(C(=O)O)c2)cc1`, the growth was 86.3% in test [1]; 105% in test [2]; 108% in test [3]; 111% in test [4]; 86.2% in test [5]; 86.1% in test [6]. Moreover, the results for the growth in test [7] and in test [8] were 104% and 106%, respectively.

Consider `NS(=O)(=O)c1ccc(Cn2c(SCC(=O)N/N=C/c3ccccc3O)nc3ccccc3c2=O)cc1`, for which the growth is 33.3% in test [1]; 56.1% in test [2]; 71.7% in test [3]; 60.4% in test [4]; 50% in test [5]; 42.7% in test [6]. Further, the growth is 50.7% in test [7] and 39.2% in test [8].

Take `c1ccc2c(-c3nccs3)c[nH]c2c1`: the growth is 96.3% in test [1]; 86.6% in test [2]; 101% in test [3]; 99.1% in test [4]; 79.8% in test [5]; 95.7% in test [6]. The growth in test [7] was 107%; in test [8], 96.3%.

Consider `COc1ccc(C(=O)c2cc(OC)c(OC)c(OC)c2)cc1O`, for which the growth in test [1] is 54.7%; in test [2] it was 12%; in test [3], -41.1% (active); in test [4], 22.3%; in test [5] it was 6.25% (active); in test [6], 4.24% (active). Further, the growth in test [7] was 12.4%; in test [8] it was 9.38% (active).

Take `COc1cccc(-c2nc3occn3c2-c2ccnc(NCCNS(=O)(=O)c3ccc(C(F)(F)F)cc3)n2)c1`: the growth in test [1] was 41.1%; in test [2] it was 96.5%; in test [3] it was 70.4%; in test [4] it was 113%; in test [5], 80.9%; in test [6], 92.9%. The growth is 133% in test [7] and 98.9% in test [8].

With `CC1=C(C(=O)/C=C/c2ccc(N(C)C)cc2)C(c2ccccc2)NC(=S)N1` (stereo not drawn), the growth in test [1] is 101%; in test [2], 118%; in test [3], 102%; in test [4], 98.8%; in test [5], 99.2%; in test [6] it was 101%. The growth in test [7] is 108%; in test [8], 101%.
